According to PubChem BioAssay AID504810 (National Center for Advancing Translational Sciences (NCATS), 2011):
Out of some 330,000 compounds screened, about 670 (0.2%) were called active. The full list was thinned out, with actives kept by preference. Values without a mark were called inactive.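 The calls were made as follows: active = activity change below a set negative limit, meaning inhibition stronger than a set level (cut at about -70% in these data); inconclusive = activity change between two set negative limits; inactive = the rest.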

biological target: Thyrotropin receptor (Homo sapiens) (UniProt P16473); experiment: Antagonists of the Thyroid Stimulating Hormone Receptor: HTS campaign; conditions: TSHR-expressing cells, TSH-stimulated cAMP HTRF, 2 h; at 11.5 µM; hits give low values
From the text: The thyroid-stimulating hormone receptor (TSHR) is a member of the 7 trans-membrane-spanning receptor (7TMR) family of cell surface receptors. TSHR-mediated hyperthyroidism is important in thyroid pathology. The development of small molecule antagonists of TSHR may lead to therapeutic approaches for TSHR-mediated hyperthyroidism caused by constitutively activating mutations or stimulating auto-antibodies associated with Graves' disease. Graves' disease is the leading cause of hyperthyroidism and is caused by autoantibodies that stimulate TSHR (TsAbs) causing thyroid growth and unregulated overproduction of thyroid hormones and existing treatments have liabilities (agranulocytosis). In addition, TSHRs are known to be expressed in multiple extrathyroidal tissues including bone, brain, kidney, testis, fat and cells of the immune system but the role of the TSHR in these tissues is not clear. Therefore, TSHR antagonists/inverse agonists could be used as probes of extrathyroidal TSHR function. Finally, TSHR inverse agonists, which are a subclass of antagonists that inhibit agonist-independent (or basal or constitutive) TSHR signaling, could be used to inhibit TSH-independent signaling in patients with recurrent or metastatic thyroid cancer who are receiving thyroid hormone to suppress TSH. In collaboration between scientist from the NCGC and the NIDDK, a miniaturized HTRF high-throughput screen was developed. It's a cell based assay, where an anti cAMP antibody contains a fluorescent cryptate tag (excitation 337 nm; emission 620 nm) and the acceptor is cAMP-d2 (excitation 620 nm; emission 665 nm). When antibody and cAMP-d2 interact and are excited by a 337 nm light, a FRET occurs resulting in emission at 665 nm. The assay is competition between cAMP-d2 and cAMP (from the cell lysate). The homogeneous protocol allows for one step dispense after stimulation that is automation friendly. NIH Chemical Genomics Center [NCGC] NIH Molecular Libraries Probe Centers Network [MLPCN] MLPCN Grant: MH090855-01 Assay Submitter (PI): Marvin Gerhengorn
1. 3ul of 200 TSHR freshly harvested cells/well are dispensed into a 1536 TC-treated white solid bottom plate. 2. Through pintool addition, 23nl of compounds and control in 100% DMSO are added to the plate. 3. Then 1ul of EC80 TSH (4nM final) is added to the plate. 4. Assay is incubated at 37 deg C for 2 hours. 5. 2ul of cAMP antibody diluted 1:20 in lysis buffer is added. 6. Immediately following, 2ul of d2 diluted 1:20 in HBSS is added seperately. 7. The assay is incubated for 30 minutes at ambient room temperature. 8. The result is obtained by using a ViewLux read-out with HTRF settings.
% is scaled to controls: 0 for no effect and ±100 for the full control effect.

Sequence of Thyrotropin receptor (Homo sapiens) (P16473 whole entry, looked up): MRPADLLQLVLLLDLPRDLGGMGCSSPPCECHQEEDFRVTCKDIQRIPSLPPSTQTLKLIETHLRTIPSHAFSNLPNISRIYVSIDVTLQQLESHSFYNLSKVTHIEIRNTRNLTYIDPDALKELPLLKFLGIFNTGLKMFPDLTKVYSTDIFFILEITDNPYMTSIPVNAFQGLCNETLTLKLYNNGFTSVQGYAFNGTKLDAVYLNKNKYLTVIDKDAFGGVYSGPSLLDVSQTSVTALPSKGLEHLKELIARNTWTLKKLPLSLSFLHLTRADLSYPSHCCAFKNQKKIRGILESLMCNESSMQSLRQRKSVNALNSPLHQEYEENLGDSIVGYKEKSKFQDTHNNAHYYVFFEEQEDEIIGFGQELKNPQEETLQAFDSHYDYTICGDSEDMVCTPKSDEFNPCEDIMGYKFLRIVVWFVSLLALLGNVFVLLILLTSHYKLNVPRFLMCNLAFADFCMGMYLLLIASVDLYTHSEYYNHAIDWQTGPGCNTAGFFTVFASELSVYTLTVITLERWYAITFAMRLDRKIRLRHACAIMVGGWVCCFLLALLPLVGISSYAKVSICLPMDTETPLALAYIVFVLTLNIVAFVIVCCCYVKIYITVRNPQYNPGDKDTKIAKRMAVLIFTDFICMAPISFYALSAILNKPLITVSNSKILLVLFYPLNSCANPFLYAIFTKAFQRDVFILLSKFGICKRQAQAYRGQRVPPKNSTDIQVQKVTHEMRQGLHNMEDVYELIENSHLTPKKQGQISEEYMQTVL

SMILES | activity change, negative = inhibition
C[C@]12CCC3C(CC[C@H]4C[C@@H](O)CC[C@]34C)C1CC[C@@H]2O (stereo not given in full) | 3.15%
C[C@]12CCC3C(CC[C@H]4C[C@@H](O)CC[C@]34C)C1C[C@@H](O)[C@H]2O (stereo not given in full) | 2.4%
CCOC(=O)c1ncn2c1[C@@H]1CCCN1C(=O)c1cc(OC)ccc1-2 | -12.5%
C[C@]12CC[C@H](O)C[C@H]1CC[C@@H]1C2CC[C@]2(C)[C@@H](C3=CC(=O)OC3)[C@@H](O)C[C@]12O (stereo not given in full) | -81.8% (active)
COC(=O)C1=C(c2cccc(OCc3ccccc3)c2)C[C@@H]2CC[C@H]1N2C(=O)NCc1ccc(Br)cc1 | -5.89%
CC(=O)NBr | -6.86%
CC(=O)c1c(O)c(C)c(O)c(Cc2c(O)c3c(c(C(=O)/C=C/c4ccccc4)c2O)OC(C)(C)C=C3)c1O | -26.9%
COC(=O)C1=C(c2ccc(-c3ccccc3)c(F)c2)C[C@@H]2CC[C@H]1N2C(=O)NCc1ccc(F)cc1 | -85% (active)
c1ccc2c(c1)[I+]c1ccccc1-2 | -36.8%
COC(=O)C1=C(c2ccc(F)cc2OCc2ccccc2)C[C@@H]2CC[C@H]1N2C(=O)NCc1ccc(Cl)cc1 | -10%
